Experimental data taken from PubChem BioAssay (NCATS).
Records with an inconclusive call do not appear. Active and inactive are the calls of the source. Calls come from the whole dose curve; as a rule, active = well fitted curve in the direction sought with a large enough effect; inconclusive = small, poorly fitted or top-dose-only effect, or another doubt; inactive = no such curve, though single readings can be large; an effect the other way counts as inactive or inconclusive.

What was measured:
[1] = COV-362 Cancer Cell Toxicity qHTS against the NCATS CANVASS Library (AID 1347352)
Summary of the method: (§1)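 First, 1000 cells go into each well and rest for 4 hours. Next, an 11-point dilution range is pinned in. Plates then incubate 72 hours before CellTiter-Glo addition and luminescence reading.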

[2] = A2780 Cisplatin Sensitive Ovarian Cancer Cell Toxicity qHTS against the NCATS CANVASS Library (AID 1347353); conditions: A2780 ovarian cancer viability, ATPLite luminescence, 72 h; at 15.4 µM (top of the series); note: nearly all actives have a fitted effect of over 60% in size
Summary of the method: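 Cells are plated at 750 per well and rest for 4 hours. Compounds are added across eleven concentrations, and incubated 72 hours before ATP is quantified by luminescence.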

[3] = UWB1.289-WTBRCA1 Cancer Cell Toxicity qHTS against the NCATS CANVASS Library (AID 1347354)
Summary of the method: as §1

[4] = HEK-293 Cancer Cell Toxicity qHTS against the NCATS CANVASS Library (AID 1347355); conditions: HEK-293 viability, CellTiter-Glo luminescence, 72 h; at 15.4 µM (top of the series); note: nearly all actives have a fitted effect of over 65% in size
Summary of the method: as §1

[5] = HPAF-II 24hr Apoptosis Induction qHTS against the NCATS CANVASS Library (AID 1347356)
Summary of the method: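 Cells seeded at 500 per well, then compounds pin-transferred in an 11-point concentration series. After 24 hours at 37 degrees C, Caspase-Glo 3/7 was added and luminescence measured following 15 min at room temperature.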

[6] = HEK293 18hr Apoptosis Induction qHTS against the NCATS CANVASS Library (AID 1347357)
Summary of the method: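 Cells seeded at 500/well in DMEM + 10% FBS. Compounds pinned, 11 concentrations. 18 h, 37 degrees C/5% CO2. Caspase-Glo 3/7 added, 15 min RT dark, luminescence read.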

[7] = HPAF-II 12hr Apoptosis Induction qHTS against the NCATS CANVASS Library (AID 1347358)
Summary of the method: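 Cells plated at 500 per well are dosed with compound and incubated 12 hours at 37 degrees C. Caspase-Glo 3/7 reagent is added and, after 15 min at room temperature, luminescence proportional to caspase activity is measured.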

[8] = HEK293 24hr Apoptosis Induction qHTS against the NCATS CANVASS Library (AID 1347359)
Summary of the method: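 Caspase-3/7 activation measured as luminescence from the DEVD-based Caspase-Glo reagent, 15 min at room temperature, following 24-hour compound treatment of HEK293 cells.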

[9] = HPAF-II 18hr Apoptosis Induction qHTS against the NCATS CANVASS Library (AID 1347360)
Summary of the method: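 Seed HPAF-II cells at 500/well in DMEM + 10% FBS, pin-transfer compounds, incubate 18 hours at 37 degrees C/5% CO2, add Caspase-Glo 3/7 reagent, wait 15 min, read luminescence.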

[10] = HEK293 12hr Apoptosis Induction qHTS against the NCATS CANVASS Library (AID 1347361)
Summary of the method: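 Cells are seeded, dosed with an 11-point compound series and incubated 12 hours. Caspase-3/7 activity is detected by luminescent DEVD-substrate reagent after 15 minutes at room temperature.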

[11] = test system: NAD(P)H diaphorase (Clostridium kluyveri); assay: Diaphorse counterscreen qHTS: Assay Interference Panel against the NCATS CANVASS Library (AID 1347362)
Summary of the method: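 Counterscreen for coupling-enzyme interference: resorufin fluorescence from resazurin/NADH turnover, read after 5 min at room temperature. Compounds were tested over an 11-point series after 15 min dark preincubation with diaphorase in PBS-Tween.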

[12] = biological target: Luciferin 4-monooxygenase (Photinus pyralis) (UniProt P08659); assay: Firefly luciferase counterscreen qHTS: Assay Interference Panel against the NCATS CANVASS Library (AID 1347363)
Luciferin 4-monooxygenase (Photinus pyralis), sequence (P08659 whole entry, looked up): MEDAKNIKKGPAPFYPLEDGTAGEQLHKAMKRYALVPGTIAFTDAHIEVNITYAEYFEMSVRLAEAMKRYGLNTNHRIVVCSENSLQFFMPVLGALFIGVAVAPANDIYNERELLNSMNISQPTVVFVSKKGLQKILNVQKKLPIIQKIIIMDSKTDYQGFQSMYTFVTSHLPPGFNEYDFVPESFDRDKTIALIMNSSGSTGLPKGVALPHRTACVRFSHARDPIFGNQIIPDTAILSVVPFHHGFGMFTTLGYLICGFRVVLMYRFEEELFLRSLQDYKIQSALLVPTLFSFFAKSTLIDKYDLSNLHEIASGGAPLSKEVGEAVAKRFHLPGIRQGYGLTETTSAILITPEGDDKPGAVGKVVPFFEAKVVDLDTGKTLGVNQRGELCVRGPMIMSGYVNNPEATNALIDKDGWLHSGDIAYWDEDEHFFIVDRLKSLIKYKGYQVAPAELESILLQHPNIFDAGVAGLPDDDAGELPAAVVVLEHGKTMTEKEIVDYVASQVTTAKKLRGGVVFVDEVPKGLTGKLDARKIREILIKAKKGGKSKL
Summary of the method: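 Luminescence inhibition readout: compounds (11-point qHTS) sat 15 min at room temperature with substrate mix (0.013 mM luciferin and ATP), then firefly luciferase was added and signal read 5 min later.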

[13] = KB-8-5-11 Cancer Cell Toxicity qHTS against the NCATS CANVASS Library (AID 1347364); conditions: KB-8-5-11 MDR cells viability, CellTiter-Glo, 72 h; at 15.4 µM (top of the series); note: nearly all actives have a fitted effect of over 75% in size
Summary of the method: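 Terse: KB-8-5-11, 500 cells/well, 72 hr, 37C/5% CO2, 11-pt titration, CellTiter-Glo readout; confirmatory runs ± 1uM tariquidar in medium.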

[14] = SDT Cancer Cell Toxicity qHTS against the NCATS CANVASS Library (AID 1347365);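 note: SDT canine glioma cells 500 per well in 1536 well plates; nearly all actives have a fitted effect of over 60% in size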
Summary of the method: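 Cytotoxicity is measured from cellular ATP: compounds in an 11-point concentration series are pinned onto SDT cells, incubated 72 hr at 37C, then CellTiterGlo is added and luminescence read.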

[15] = KB-3-1 Cancer Cell Toxicity qHTS against the NCATS CANVASS Library (AID 1347366); conditions: KB-3-1 viability, CellTiter-Glo luminescence, 72 h; at 15.4 µM (top of the series); note: nearly all actives have a fitted effect of over 75% in size
Summary of the method: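 Luminescence from CellTiter-Glo (10 min, room temperature) measured KB-3-1 viability after 72 hr compound exposure at 37C. Cells were seeded at 500/well and tested in an 11-point series.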

[16] = qHTS for ATAD5 Agonist screened against the NCATS CANVASS Library (AID 1347367);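 note: luciferase reporter driven by ATAD5 which rises upon DNA damage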
Summary of the method: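 HEK293T-ATAD5 luc reporter; 2000 cells/well; 5hr settle; cpd 11-pt qHTS; 16hr 37C 5% CO2 dark; viability by CellTiter-Fluor (AFC fluorescence); then luciferase luminescence, 30min RT.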

[17] = G06 Cancer Cell Toxicity qHTS against the NCATS CANVASS Library (AID 1347368); note: nearly all actives have a fitted effect of over 60% in size
Summary of the method: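 Cells were plated at 500 per well, then compounds were added over an 11-point range. After 72 hr at 37C, CellTiterGlo was added and luminescence measured as ATP content.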

[18] = MCF7 Cancer Cell Toxicity qHTS against the NCATS CANVASS Library (AID 1347369); conditions: MCF7 viability, ATP luminescence (CellTiter-Glo), 72 h; at 15.3 µM (top of the series)
Summary of the method: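 Cells seeded at 500/well, then compound pinned. Plates incubated 72 hr at 37C, 5% CO2. CellTiterGlo added; luminescence read.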

[19] = qHTS for ATAD5 Antagonist screened against the NCATS CANVASS Library (AID 1347370);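 note: HEK293T cells carrying an ATAD5 luciferase reporter co-treated with 10 µM 5-fluorouridine; nearly all actives have a fitted effect of over 65% in size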
Summary of the method: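 Compounds (11-point) co-dosed with 10 µM 5-FUrd for 16 h at 37 °C onto HEK293T-ATAD5 luciferase reporter cells. Viability measured by CellTiter-Fluor fluorescence, then ATAD5 reporter signal by luminescence.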

[20] = J3T Cancer Cell Toxicity qHTS against the NCATS CANVASS Library (AID 1347371);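 note: J3T is a canine glioma cancer cell line seeded at 500 cells per well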
Summary of the method: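 Luminescence from CellTiterGlo, reporting cellular ATP, serves as the viability measure after 72 hr compound treatment of J3T canine glioma cells seeded at 500 cells/well.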

Measured: outcome

C[C@@H]1O[C@@H](OC[C@H]2O[C@@H](Oc3c(-c4ccc(O)c(O)c4)oc4cc(O)cc(O)c4c3=O)[C@H](O)[C@@H](O)[C@@H]2O)[C@H](O)[C@H](O)[C@H]1O
inactive: all assays above
